CHX counter: affects cycloheximide protein synthesis inhibition readout, counter-screen | cell reporter, cycloheximide protein synthesis inhibition counterscreen | max response, % | actives 12% (n = 300,000); in the data active = max response mostly above about 13%, no sharp cut-off; inactive = mostly below about 14%; note: read at 38.3 µM for the half of the compounds with a filed dose; 0% is about no effect
Pf growth 48h: inhibits P. falciparum growth in the first generation, 48 h | Potency, µM (titrated, usually from 28.7 µM), for the others: top-dose activity change, negative = inhibition, hits mostly inhibitors | P. falciparum luciferase growth in erythrocytes, 48 h | actives 5.9% (n = 310,000); note: potency is the fitted concentration of half-maximal effect; % is set by controls: 0 for no effect and ±100 for the full control effect
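Read-out is firefly luciferase luminescence from an integrated reporter in P. falciparum, so falling signal marks reduced parasite growth. Infected erythrocytes were at 2% hematocrit and 0.1% parasitemia (final) in Albumax-supplemented RPMI 1640.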
Pf growth 96h: P. falciparum growth inhibition at 96 hours; AID 504834; Potency, µM (doses to about 28.7 µM), for the others: at the highest dose activity change, negative = inhibition, actives largely listed as inhibitors; actives 6.9% (n = 320,000); P. falciparum luciferase reporter growth, 96 h; note: potency is the fitted concentration of half-maximal effect; % is set by controls: 0 for no effect and ±100 for the full control effect
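Two-generation exposure (96 h) targets delayed-death phenotype. Reporter parasites carrying integrated firefly luciferase, in red cells at 2% hematocrit and 0.05% parasitemia final, kept at 37 C, 5% CO2; luminescence loss indicates inhibition.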
NS1 function inh: influenza NS1 inhibition | Potency, µM (top dose mostly 46.1 µM), for the others: at the top dose activity, positive = more growth | actives 0.4% (n = 270,000); calls by dose curve; note: potency is the fitted concentration of half-maximal effect; actives are rising curves; nearly all actives have a fitted effect of over 50% in size
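OD600 was taken as the measure of yeast growth restored by compound in an NS1-expressing S. cerevisiae strain. Cells had been washed out of glucose medium and diluted 1:100 into galactose -URA medium, pH 6.0.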
Shiga inhibitor: Shiga toxin inhibition | Vero cells, Shiga toxin protein synthesis inhibition reporter | inhibition, % at 38.7 µM | actives 9.2% (n = 290,000) | AID 2315; in the data active = inhibition mostly above about 28%, no sharp cut-off; inactive = mostly below about 43%; note: 0% is about no effect
Numbers without * were called inactive; i = inactive; ? = inconclusive; . = no result given; [ ] = another dose, or the depositor's remark. This is a sample that favours compounds with a hit; in the whole collection about 21% have one here. Unless noted, calls come from the whole dose curve; as a rule, active = well fitted inhibition curve with a large enough effect; inconclusive = small, poorly fitted or top-dose-only effect, or another doubt; inactive = no such curve, though single readings can be large or run the other way.

SMILES | CHX counter | Pf growth 48h | Pf growth 96h | NS1 function inh | Shiga inhibitor
CN(N=Nc1cccc([N+](=O)[O-])c1)c1ccccc1 | 57* | 93% | -4% | 3% | 88*
O=C(/C=C/c1ccc(F)cc1)Nc1nc2ccccc2[nH]1 | 37* | 251% | 3% | 25% | 77*
CCOC(=O)c1ccc(NC(=O)C2CCN(S(=O)(=O)c3ccccc3)CC2)cc1 | . | . | . | -50% | .
COc1ccc(C(=O)Nc2ccc(NC(=O)C3CC3)cn2)cc1 | 13 | 23% | ? | -11% | 34
CCOc1ccc(C(=O)CCN2CCCCCC2)cc1 | 15 | -4% | 0% | -54% | -2
Cc1cn2c(=O)c(C(=O)N3CCN(c4ccccc4Cl)CC3)cnc2s1 | . | 46% | 23% | . | .
CC1CCCCN1C(=O)Cn1nnc(-c2cccnc2)n1 (centres undefined) | 2 | ? | . | 10% | 12
Cc1nnc(Oc2ccccc2F)c2ccccc12 | 33* | 58% | 42% | -12% | 106*
CN(Cc1ccccc1)C(=O)CSc1nc2cc(C(=O)N3CCC(C(N)=O)CC3)ccc2c(=O)n1-c1ccccc1 | -4 | ? | -4% | -2% | 14
COCCCn1c(=S)[nH]c2ncccc2c1=O | -2 | 13% | ? | -5% | -5
O=C(Cn1cnc([N+](=O)[O-])c1)c1ccc(Cl)cc1 | . | 25% | 68% | . | .
CCOC(=O)C1=C(Nc2ccccc2)CC(C)(O)C(C(=O)OCC)C1c1ccc(Cl)cc1 (centres undefined) | -1 | ? | 12µM* | -7% | -6
Cc1c(C(=O)NCc2ccccn2)sc2nc(-c3ccc(F)cc3)cn12 | 1 | ? | ? | -11% | 9
c1ccc2cc(NCNc3ccc4ccccc4c3)ccc2c1 | . | . | . | -40% | .
O=C(c1ccco1)N1CCN(C(=O)N2c3ccccc3Sc3ccccc32)CC1 | -2 | 12µM* | ? | -119% | 13
CCCN(CC(=O)Nc1ccccc1C)C(=O)C1CCN(c2ncnc3sc(C)c(C)c23)CC1 | . | ? | 7.4µM* | . | .
CC(Cc1cccs1)NC(=O)c1cccs1 (centres undefined) | 33* | 41% | 144% | . | 74*
CC(=O)NC12CC3CC(C1)CC(C(=O)Nc1nc4ccc(S(C)(=O)=O)cc4s1)(C3)C2 | 0 | ? | -31% | 2% | 6
CN(C)/C=N/NC(=O)C1Cc2c(ccc3ccccc23)O1 (centres undefined) | -3 | ? | 44% | 3% | -4
C/C(=N/Nc1ccccc1C(=O)O)c1cccs1 | 20* | 6% | ? | -98% | 28
CN(C)c1cccc(C(=O)Nc2ccc3nc4n(c(=O)c3c2)CCCCC4)c1 | 24* | . | 15% | -14% | 53*
O=C(CCl)Nc1ccc2c(c1)OCO2 | 34* | ? | 15µM* | . | 26
C/C(=N\NC(=O)C(N)=O)c1ccc(Br)cc1 | -1 | 4% | ? | 10% | 13
COc1ccccc1NC(=O)Nc1cnccn1 | 5 | -14%[5.75 µM] | ? | . | 26
NS(=O)(=O)c1ccc(CCNC(=O)c2ccc(NS(=O)(=O)c3ccc4[nH]c(=O)[nH]c4c3)cc2)cc1 | . | -3% | 5% | . | .
SMILES | CHX counter | Pf growth 48h | Pf growth 96h | NS1 function inh | Shiga inhibitor
Cn1c(-c2ccc(F)cc2)cnc1NCc1ccc(F)cc1F | 13 | 19% | -28% | -7% | 23*
O=C(OCN1C(=O)c2ccccc2C1=O)c1ccc(Cl)nc1 | -3 | 28% | 1% | -3% | -14
CC(=O)c1cccc(S(=O)(=O)NC2CCCCCC2)c1 | 1 | 23% | -10% | 4% | -8
COc1ccc(OC)c(/C=C/c2[nH]c(=O)[nH]c(=O)c2[N+](=O)[O-])c1 | -4 | ? | ? | 12% | -1
CCOc1ccc(C(=O)OCC(=O)NCc2ccco2)cc1OCC | -4 | -7% | -12% | -8% | -13
Brc1ccc(CSc2ccc3nnc(-c4ccccn4)n3n2)cc1 | -5 | 2.6µM* | 2.9µM* | . | -12
CCCn1cnc2c(cnn2-c2ccc(F)cc2)c1=O | 43* | 298% | 5% | -1% | 70*
Cc1cc(C(=O)COC(=O)/C=C/c2cccc(F)c2)c(C)n1C | 29* | 35% | 43% | . | 77*
CCc1cccc(NC(=O)NC2CCCCC2)c1 | 23* | 26% | . | -52% | 44
CCCNC(=O)COC(=O)/C=C/c1ccc(C)o1 | 2 | 12% | 31% | . | -2

High-throughput results (PubChem BioAssay)
